Measured values: PubChem BioAssay (NCATS)
Inconclusive results are not listed. Active and inactive are the calls of the source. Calls follow the shape of the dose curve; as a rule, active = well fitted inhibition curve with a large enough effect; inconclusive = small, poorly fitted or top-dose-only effect; inactive = flat fitted curve, though single readings scatter.

Target: Glutathione peroxidase 1 (Homo sapiens) (UniProt P07203)
Assay: Primary qHTS Assay for Inhibitors of Recombinant Selenoprotein Glutathione Peroxidase 1 (GPX1) (AID 1845191); also: nearly all actives have a fitted effect of over 65% in size
Conditions: recombinant GPX1, GR-coupled NADPH fluorescence, 15 min; series mostly up to 48.8 µM; activity, negative = inhibition: at the top concentration
Summary of the method: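 GPX1 10 nM, GR 100 nM, GSH 1 mM, NADPH 0.5 mM, CHP 0.5 mM (final). 30-min cpd preincubation, RT. Ex340/Em450 read t=0, t=15 min.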
% is scaled to controls: 0 for no effect and ±100 for the full control effect.

Chain of Glutathione peroxidase 1 (Homo sapiens) (P07203 whole entry, looked up): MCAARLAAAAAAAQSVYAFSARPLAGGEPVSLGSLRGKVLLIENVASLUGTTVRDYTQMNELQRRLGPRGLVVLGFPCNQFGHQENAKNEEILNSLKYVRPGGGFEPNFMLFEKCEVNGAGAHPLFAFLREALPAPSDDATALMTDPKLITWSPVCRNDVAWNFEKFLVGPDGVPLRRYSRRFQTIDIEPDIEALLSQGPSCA

Structure (SMILES) | outcome | activity, negative = inhibition | Potency
COC1=CC(=O)O[C@@H](CCc2ccccc2)C1 | inactive |  | 
CN1C(=O)N(c2ccc(C#N)c(C(F)(F)F)c2)C(=O)[C@]1(CO)c1ccccc1 | inactive |  | 
CC(C)CCON=O | inactive |  | 
CCCCCCn1c(=O)c(C(=O)Nc2ccc(C(=O)OCCC)cc2)c(O)c2ccccc21 | inactive [at 9.52 µM] |  | 
O=[N+]([O-])c1ccccc1 |  | 4.93% (inactive) | 
CO[C@@H]1[C@H](O)[C@@H](O[C@@H]2C[C@H]3CC[C@@H]4C(CC[C@]5(C)[C@@H](C6=CC(=O)OC6)CC[C@]45O)[C@@]3(C)[C@H](O)C2)O[C@H](C)[C@@H]1O[C@@H]1O[C@H](CO)[C@@H](O)[C@H](O)[C@H]1O (some centres undefined) |  | -1.88% [at 15.3 µM] (inactive) | 
COC1CC(OC2CCC3(C)C(=CCC4C3CCC3(C)C(C(C)OC5OC(COC6OC(CO)C(O)C(O)C6O)C(O)C(O)C5O)CCC43O)C2)OC(C)C1OC1OC(C)C(O)C(OC)C1O (centres undefined) | inactive [at 15.3 µM] |  | 
CO[C@H]1[C@H](O)[C@H](O[C@H]2CC[C@]3(C)C4CC[C@]5(C)[C@H](C6=CC(=O)OC6)CC[C@]5(O)C4CC[C@@H]3C2)O[C@@H](C)[C@@H]1O (some centres undefined) |  | -7.46% [at 27.7 µM] (inactive) | 
O=C(O)c1ccnc2cc(C(OCCN3CCCCC3)c3ccccc3Cl)[nH]c12 (centres undefined) | inactive |  | 
CCC(=O)O[C@@](Cc1ccccc1)(c1ccccc1)[C@@H](C)CN(C)C | inactive |  | 
Cc1[nH]c2ccc(O)cc2c1CCN |  | -30.8% (inactive) | 
COc1cc(C)[nH]c(=O)c1CNC(=O)c1c(C)n([C@H](C)C2CCOCC2)c2ccccc12 |  |  | inactive
CN1CCCC1CCOC(c1cc2nccc(C(=O)O)c2[nH]1)c1ccccc1Cl (centres undefined) |  | -14% (inactive) | 
COC1CC(O[C@H]2CC[C@]3(C=O)C4CC[C@]5(C)[C@@H](C6=CC(=O)OC6)CC[C@]5(O)[C@@H]4CC[C@]3(O)C2)OC(C)C1O[C@@H]1O[C@H](CO)[C@@H](O)[C@H](O)[C@H]1O (some centres undefined) | inactive [at 15.3 µM] |  | 
Cn1ncnc1COc1nn2c(-c3c(F)cccc3F)nnc2cc1C1CCC1 |  | -7.88% (inactive) | 
CC(C)[C@@H](CN1CC[C@@](C)(c2cccc(O)c2)[C@@H](C)C1)NC(=O)[C@H]1Cc2ccc(O)cc2CN1 |  | 0.739% (inactive) | 
COC(=O)C12C(=O)C(C)(O)C(=O)C1(C)C(C)=CC1C34CCC(OC3=O)C(C)(CO)C4CCC12C (centres undefined) | inactive [at 27.7 µM] |  | 
C=C(C)[C@H]1O[C@H]2CC[C@@]3(C)[C@@](O)(CC[C@H]4[C@@H]5OC(C)(C)[C@H]6C[C@@H]7C(=C)Cc8c(Cl)cc9[nH]c(c5c9c8[C@@]76O)[C@@]43C)[C@]23O[C@@H]3[C@H]1O |  | -16.8% [at 15.3 µM] (inactive) | 
C=CCN1CCC23c4c5ccc(O)c4O[C@H]2C(=O)CC[C@@]3(O)C1C5 (some centres undefined) |  | -12.5% (inactive) | 
C=C[C@H]1CN2CC[C@H]1C[C@@H]2[C@@H](O)c1ccnc2ccccc12 |  |  | inactive

Structure (SMILES) | outcome | activity, negative = inhibition | Potency
CC(C)(C)OC(=O)NC1[C@H]2CNC[C@@H]12 (some centres undefined) |  | -1.75% (inactive) | 
Clc1ccc(OCC2=NCCN2)cc1Cl |  | 0.154% (inactive) | 
CC(C)(C)c1cc(C(C)(C)C)c2c(c1)C(O)(C(F)(F)F)C(=O)O2 (centres undefined) | inactive |  | 
CCOc1ccccc1-n1c(C(C)N2CCN(C(=O)COc3ccc(Cl)cc3)CC2)nc2ccccc2c1=O (centres undefined) |  |  | inactive
CCCCCCC(=O)O[C@H]1CC[C@H]2[C@@H]3CC[C@H]4CC(=O)C=C(C)[C@]4(C)[C@H]3CC[C@]12C |  | -47.7% (inactive) | 
CC[C@H]1CN2CC[C@H]1C[C@H]2[C@H](O)c1ccnc2ccc(OC)cc12 | inactive [at 27.7 µM] |  | 
COC1CC(OC2CCC3(C=O)C(CCC4C3CCC3(C)C(C5=CC(=O)OC5)CCC43O)C2)OC(C)C1OC1OC(CO)C(O)C(O)C1O (centres undefined) | inactive [at 15.3 µM] |  | 
CC(=O)OC1CC(O)C2(C)C(CC(OC(C)=O)C3(C)C2CCC2(C)C(c4ccoc4)C(=O)C4OC423)C1(C)C (centres undefined) | inactive [at 27.7 µM] |  | 
CC1=C2C[C@H]3[C@@H](CC=C4C[C@@H](O)CC[C@@]43C)[C@@H]2CC[C@]12O[C@@H]1C[C@H](C)CN[C@H]1[C@H]2C | inactive |  | 
CCN1C[C@]2(OC(=O)c3ccccc3NC(C)=O)CC[C@H](OC)[C@@]34[C@@H]2C[C@@H]([C@@H]13)[C@@]1(O)C[C@H](OC)[C@H]2C[C@@H]4[C@]1(O)[C@H]2OC |  | 2.69% (inactive) | 
O=C(O)C(Cl)(Cl)Cl | inactive |  | 
C[C@H](NC(=O)Cc1cc(F)cc(F)c1)C(=O)N[C@@H]1N=C(c2ccccc2)c2ccccc2N(C)C1=O |  | -8.95% (inactive) | 
c1ccc2cc(CC3=NCCN3)ccc2c1 |  | -13.2% (inactive) | 
OC1(c2ccc(Cl)cc2)c2ccccc2C2=NCCN21 (centres undefined) | inactive |  | 
CCCN1CCO[C@H]2c3cc(O)ccc3OC[C@@H]21 | inactive |  | 
CCCCCOc1cc2c(cc1-c1cc(/C=C/C(=O)O)ccc1O)C(C)(C)CCC2(C)C | inactive |  | 
C/C=C(\C)C(=O)OC1CC2C(CC=C3CC(OC4CC(OC)C(OC5CC(OC)C(OC6OC(C)C(OC7OC(CO)C(O)C(O)C7O)C(OC)C6O)C(C)O5)C(C)O4)CCC32C)C2(O)CCC(C(C)=O)C12C (centres undefined) |  | -8.48% [at 15.3 µM] (inactive) | 
N=C(N)c1ccc(CS(=O)(=O)F)cc1 | inactive |  | 
CN[C@H]1[C@H](O)[C@H](O[C@@H]2[C@@H](O)[C@H](O[C@H]3O[C@H]([C@H](C)O)[C@@H](O)[C@H](O)[C@H]3N)[C@@H](N)C[C@H]2N)OC[C@@]1(C)O |  | -3.82% (inactive) | 
